The source of these data is PubChem BioAssay AID463173 (ICCB-Longwood Screening Facility, Harvard Medical School, 2010).

Out of some 52,000 compounds screened, about 4,300 (8.3%) were called active. No stated cut-off is given here; in the data, active means survival mostly below about 52% (no sharp cut-off); inactive means mostly above about 56%. For the sample, actives were picked, then their nearest neighbours and some compounds at random.

This assay deals with DeltatarO mutant. In words: growth inhibition of S. aureus wild type versus tarO mutant, primary screen, teichoic acid synthesis inhibitors, RN4220, OD600 (AID 463173). To be noted: OD600, 18 h, active compounds read low, screened at 18.75 µg/mL (by protocol).
On to `CC(=O)N1c2ccc(S(=O)(=O)NCCC(=O)Nc3ccc(Br)c(C)c3)cc2CC1C` (stereo not given), for which the survival was 90% (inactive).
Turning to `Cc1cccc(C)c1NS(=O)(=O)c1ccc2c(c1)[C@H]1C=CC[C@H]1[C@@H](c1ccc(Cl)cc1)N2`, the survival was 53% (inactive).
Under `COCCCNC(=O)Cn1cnc2sc(C)c(S(=O)(=O)N3CCC(C)CC3)c2c1=O` stands 69% (inactive).
Take `COc1ccc(N2CCN(C(=O)c3cc4c(=O)oc5ccc(C)cc5c4s3)CC2)cc1`: the survival is 111% (inactive).
For `CCc1ccc(-n2c(=O)c3c(C)c(C(=O)N(C)C)sc3n(Cc3cccc(C)c3)c2=O)cc1`, the survival was 99% (inactive).
Consider `CCCCOc1ccccc1C(=O)N(Cc1ccc(C)o1)C1CCS(=O)(=O)C1` (stereo not given), for which the survival was 71% (inactive).
Under `Cc1ccc(-n2ncc3c(Nc4ccc(Oc5ccccc5)cc4)ncnc32)cc1` stands 68% (inactive).
Under `COc1ccccc1NC(=O)Cn1c(=O)n(Cc2ccccc2)c(=O)c2ccccc21` stands 75% (inactive); under `CCCc1cc(N2CCN(c3cc(Cl)ccc3C)CC2)n2cnnc2n1`, 30% (active); under `COc1ccc(C(C)=O)cc1CSc1nc(NCCc2ccccc2)c2ccccc2n1`, 60% (inactive).
The figure for `Cn1c(COc2ccccc2Br)nc2ccccc21` is 92% (inactive).
Take `CCOC(=O)C1CCCN(c2c(C(=O)c3ccc(OCC)cc3)cnc3ccccc23)C1` (stereo not given): the survival was -3% (active).
Under `Cc1ccc(Sc2c(C)nn(C(=O)COc3ccccc3)c2C)cc1` stands 25% (active); under `COc1ccc(OC)c(NC(=O)Cn2nc3c(cc2=O)CCCC3)c1`, 57% (inactive); under `COc1ccc(N2C(=O)C(C)C(Cc3ccc(C)cc3)C2=O)cc1` (stereo not given), 103% (inactive).
On to `NC(=O)CSc1nc2c(oc3ccccc32)c(=O)n1-c1ccccc1F`, for which the survival is 59% (inactive).
The figure for `O=C(NCc1ccccc1Cl)C1CCCN(S(=O)(=O)c2cccc3nsnc23)C1` (stereo not given) is 91% (inactive); for `Cc1ccc(CCNC(=O)c2ccc3c(c2)N(Cc2ccc(F)cc2)CCS3)cc1` it is 71% (inactive).
Under `CN(C)CCNC(=O)C(=O)NCC(c1cccnc1)N1CCN(c2ccc(F)cc2)CC1` (stereo not given) stands 69% (inactive); under `CS(=O)(=O)c1ncc(Cl)c(C(=O)N(Cc2ccc(Cl)cc2)Cc2ccco2)n1`, 4% (active).
The figure for `C#CCOc1ccc(C2C(C(=O)OC)=C(C)NC3=C2C(=O)c2ccccc23)cc1OCC` (stereo not given) is 167% (inactive).
In the case of `Cc1ccc(C)c(Cn2c(=O)n(Cc3ccccc3)c(=O)c3c2c2cc(C)ccc2n3C)c1`, the survival was 78% (inactive).
The figure for `O=C(NCc1ccccc1Cl)c1ccc(CSCc2ccccc2Cl)o1` is 93% (inactive); for `O=C(CSc1nnc(-c2ccccc2F)o1)N1CCc2ccccc21` it is 100% (inactive); for `COc1ccccc1CNC(=O)c1cc2c(s1)-c1ccccc1OC2` it is 61% (inactive).
Under `O=C(Nc1ccccc1F)C(Cc1ccccc1)n1cccc1` (stereo not given) stands 77% (inactive).
Under `Cc1ccc(CCNC(=O)c2cc(-c3ccc(Cl)cc3)n[nH]2)cc1` stands 69% (inactive).
With `COc1cccc(NS(=O)(=O)c2ccc3[nH]cc(C(=O)NC4CCCCC4)c(=O)c3c2)c1`, the survival was 35% (active).
Under `CCn1cc(C(=O)NCCc2ccc(Cl)cc2)c(=O)c2cc(S(=O)(=O)N3CCc4ccccc4C3)ccc21` stands 54% (active).
The figure for `CCOc1ccc(-c2csc(-c3nc(-c4ccc(Br)s4)cs3)n2)cc1` is 83% (inactive); for `Cc1ccc(OCC(=O)Nc2cccc(-c3nc4ccccc4s3)c2)cc1` it is 47% (active); for `FC(F)(F)c1cccc(N2CCN(c3nc4ccccc4n4cnnc34)CC2)c1` it is 25% (active).
The figure for `O=S(=O)(NCCc1csc2nc(-c3ccccc3)nn12)c1cccs1` is 72% (inactive).
Consider `Cc1coc2cc3oc(=O)c(CCC(=O)NCc4ccccc4Cl)c(C)c3cc12`, for which the survival is 66% (inactive).
Take `CCOc1ccc(-n2c(=O)c3c(C)c(C)sc3n(CC(=O)NCCc3ccccc3)c2=O)cc1`: the survival is 84% (inactive).
Under `CCOC(=O)C1CCN(C(c2cc3ccc(OC)cc3n3nnnc23)c2nnnn2C2CCCC2)CC1` (stereo not given) stands 101% (inactive).
Turning to `CCc1ccc(NCc2cc3ccc(OC)cc3n(CC(=O)Nc3ccccc3OC)c2=O)cc1`, the survival is 79% (inactive).
Take `CCS(=O)(=O)N1CCC(n2c(C(F)(F)F)nc3cccnc32)CC1`: the survival is 76% (inactive).
As for `CCC(CC)C(=O)N1c2ccccc2C(C)(c2ccccc2)CC1(C)C` (stereo not given), the survival is -5% (active).
Under `CCN(CC)C(=O)CSc1nc(-c2ccccc2F)nc2c1Cc1c(CO)cnc(C)c1O2` stands 101% (inactive); under `CCc1ccc(-c2cn3c(n2)sc2cc(C(=O)NC4CCCCC4)ccc23)cc1`, 87% (inactive); under `CCOC(=O)c1ccc(Nc2nc3nonc3nc2NCc2ccco2)cc1`, 5% (active).
`CC(C(=O)NCCSCc1cccc(Cl)c1)N(c1ccccc1)S(C)(=O)=O` (stereo not given): the survival is 61% (inactive).
Under `COc1ccccc1N1CCN(CC(O)COc2cc(C)cc(C)c2)CC1` (stereo not given) stands 71% (inactive); under `Cc1ccc(C(=O)Nc2c(C)nc3ccccn3c2=O)cc1`, 74% (inactive).
Under `COc1ccc(-c2cc(C(F)(F)F)nc(SCC(=O)Nc3ccc(C(C)=O)cc3)n2)cc1` stands 59% (inactive).
As to `O=C(Nc1cccnc1)c1cccc(C(=O)Nc2cccnc2)c1`, the survival is 79% (inactive).
For the compound `CCN(Cc1ccccc1)c1ncnc2c1cnn2-c1ccc(F)cc1`, the survival was 79% (inactive).
On to `Cc1cn2c(=O)cc(COC(=O)c3ccc(NC(=O)c4ccc(C(C)(C)C)cc4)cc3)nc2s1`, for which the survival was 20% (active).
For `CCN(C(=O)c1cccn(Cc2cccc(Cl)c2)c1=O)c1ccccc1`, the survival was 80% (inactive).
`O=C1CC(Sc2ncccc2C(=O)O)C(=O)N1` (stereo not given): the survival was 95% (inactive).
With `COc1cccc(-c2cn3c(n2)sc2cc(C(=O)NCc4ccccc4F)ccc23)c1`, the survival was 60% (inactive).
Under `Cc1cccc(C(=O)Nc2sc3c(c2C(=O)O)CCCC3)c1` stands 23% (active); under `CCOC(=O)c1c(C)sc(-c2c(-c3cccc(Cl)c3)[nH]c3c2c(=O)n(C)c(=O)n3C)c1O`, 113% (inactive).
Under `Clc1ccc(NCc2nc3ccccc3n2CCOc2ccccc2)cc1` stands 50% (inactive); under `CCOc1ccc(-c2nnc(SCC(=O)NCc3ccccc3)nc2-c2ccc(OCC)c(OC)c2)cc1OC`, 80% (inactive).
The figure for `COc1cc(OC)c(N(C)C(=O)Cn2ncc3c([nH]c4ccccc43)c2=O)cc1Cl` is 91% (inactive); for `CCc1c(C)nc2cc(-c3ccccc3)[nH]n2c1=O` it is 73% (inactive); for `CC(C)(C)C(=O)CSc1nnc(-c2ccccc2)o1` it is 85% (inactive).
As to `CCn1nc(C)c2c(-c3ccccc3)cc(=O)n(C(C)C(=O)NCCc3ccc(Cl)cc3)c21` (stereo not given), the survival was 87% (inactive).
In the case of `Cc1c(C(=O)Nc2ccc(Br)cc2F)oc2ccc(S(=O)(=O)N3CCCCC3)cc12`, the survival is 78% (inactive).
The figure for `CC(=O)Nc1ccc(S(=O)(=O)N(Cc2ccccc2)Cc2ccccc2)cc1` is 54% (active); for `CCN(Cc1ccc(OC)cc1)c1ccc(-c2nc(-c3ccncc3)no2)cc1[N+](=O)[O-]` it is 41% (active); for `COc1cccc(COC(=O)c2nn(-c3ccccc3)nc2N)c1` it is 15% (active).
Under `CCOC(=O)c1cc(=O)n2[nH]c(-c3ccc(Br)cc3)cc2n1` stands 93% (inactive); under `O=C1CCN(Cc2ccccc2)C(=S)N1`, 49% (active); under `COc1cc(NS(=O)(=O)c2cnc(N)nc2)cc(OC)c1`, 76% (inactive).
The figure for `CCc1ccc(-c2nc(SCC(=O)NCC3CCCO3)c(-c3ccc(C)cc3)[nH]2)cc1` (stereo not given) is 103% (inactive); for `COCCCNC(=O)CSc1nc2cc3c(cc2c(=O)n1CCCC(=O)NCc1ccc2c(c1)OCO2)OCO3` it is 84% (inactive).
`COc1ccc(Br)cc1CNC(=O)CSc1n[nH]c(-c2ccccc2)n1`: the survival was 73% (inactive).
Under `COc1cccc(C2C(C(=O)Nc3ccccc3)=C(C)Nc3nc(-c4ccccc4)nn32)c1` (stereo not given) stands 57% (active); under `CCc1ccc(NC(=O)c2cnn(-c3ccccc3)c2-n2cccc2)cc1`, 31% (active); under `COc1cc(OC)c(C2Nc3ccccc3-c3nnc(SCc4ccccc4)nc3O2)cc1OC` (stereo not given), 54% (inactive).
In the case of `COc1ccc(-c2nnc(SCC(=O)Nc3c(C)cccc3C)nc2-c2ccc(OC)cc2)cc1`, the survival is 92% (inactive).
Under `CCc1cccc(CC)c1N(COC)C(=O)Cn1c(C)nc2ccccc21` stands 59% (inactive).
The figure for `CCc1ccccc1NC(=O)c1nnn(-c2ccc(F)cc2)c1C` is 74% (inactive); for `CCOC(=O)c1c(-c2ccccc2)oc2ccc(N(C(C)=O)S(=O)(=O)c3ccc(C)cc3)cc12` it is 62% (inactive).
Under `CCCN(C(=O)c1cc2c(=O)[nH]c3ccc(C)cc3c2s1)c1ccc(CC)cc1` stands 64% (inactive); under `O=c1c2cnn(-c3ccc(F)cc3)c2ncn1Cc1ccccc1Cl`, 100% (inactive).
As to `CCOc1ccc(NC(=O)Cn2nc3c(cc2=O)CC(C)CC3)cc1` (stereo not given), the survival was 98% (inactive).
Under `CC(C)(C)c1ccc(C(=O)N(Cc2ccc(F)cc2)Cc2ccco2)cc1` stands 55% (inactive); under `Cc1ccc(CNC(=O)C2CCC(CNS(=O)(=O)c3ccc4c(c3)CCCC(=O)N4)CC2)cc1` (stereo not given), 79% (inactive).
The figure for `CCc1ccc(NC(=O)CSc2ncc(S(=O)(=O)c3cc(C)ccc3C)c(=O)[nH]2)cc1` is 59% (inactive); for `O=C(C1CCN(S(=O)(=O)c2ccc(Br)s2)CC1)N1CCN(c2ccc(F)cc2)CC1` it is 87% (inactive).
As to `Cc1ccc(CNC(=O)c2cc3c(s2)-c2ccccc2SC3)cc1`, the survival was 94% (inactive).
For the compound `COc1nc(-c2ccccc2)ccc1-c1noc(C(C)C)n1`, the survival is 91% (inactive).
The figure for `CC(Sc1ncc(S(=O)(=O)c2ccc(C(C)C)cc2)c(N)n1)C(=O)Nc1ccccc1` (stereo not given) is 60% (inactive); for `COc1ccc(CCNC(=O)C(=O)NCC(c2ccc3c(c2)OCO3)N2CCOCC2)cc1` (stereo not given) it is 32% (active).
Under `CCc1ccc(NC(=O)CC2C(=O)N(c3ccc(Cl)cc3)C(=O)N2Cc2ccco2)cc1` (stereo not given) stands 91% (inactive).
The figure for `Nc1cccc(C(=O)NC23CC4CC(CC(C4)C2)C3)c1` is 95% (inactive); for `CCCCc1ccc(NC(=O)CSc2nc3ccccc3nc2N2CCOCC2)cc1` it is 30% (active).
For `CN(C)c1ccc(/C=C/C=c2\sc3nc4ccccc4n3c2=O)cc1`, the survival is 102% (inactive).
Under `CC(C)n1c(C(=O)OC(C(=O)NCc2ccco2)c2cccnc2)cc2sccc21` (stereo not given) stands 88% (inactive); under `Cc1nn(-c2ccc(N3CCCC3)nn2)c(C)c1CCC(=O)Nc1ccccc1`, 83% (inactive); under `CCn1c(=O)c2cc(C(=O)N3CCN(c4cccc(Cl)c4)CC3)sc2c2ccccc21`, 62% (inactive).
